# Source: PubChem BioAssay AID504332 (National Center for Advancing Translational Sciences (NCATS), 2011)
# The whole screen tested about 350,000 compounds, of which about 31,000 (8.9%) were called active. Not shown: some 15% with an inconclusive outcome. This is one part of a sample in which actives are shown more often than they occur. Unmarked numbers belong to inactive results. Calls follow the shape of the dose curve; as a rule, active = well fitted inhibition curve with a large enough effect; inconclusive = small, poorly fitted or top-dose-only effect; inactive = no such curve, though single readings can be large or run the other way.
# Target: Histone-lysine N-methyltransferase EHMT2 (Homo sapiens) (UniProt Q96KQ7)
# Test: qHTS Assay for Inhibitors of Histone Lysine Methyltransferase G9a; also: nearly all actives have a fitted effect of over 75% in size
# Conditions: G9a H3K9 monomethylation, AlphaScreen, 2 h; series mostly up to 59 µM; activity, negative = inhibition: at the top concentration
# Method in brief: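 G9a (20 nM) was preincubated 15 min with compound, then reacted 2 h at room temperature with 500 nM biotin-H3K9 peptide and 20 µM SAM. Monomethyl-H3K9 detected by AlphaScreen using anti-H3K9me1 antibody.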
# % is scaled to controls: 0 for no effect and ±100 for the full control effect; potency is read from the fitted curve at half-maximal effect.
# Sequence of Histone-lysine N-methyltransferase EHMT2 (Homo sapiens) (Q96KQ7 913-1193 limits assumed): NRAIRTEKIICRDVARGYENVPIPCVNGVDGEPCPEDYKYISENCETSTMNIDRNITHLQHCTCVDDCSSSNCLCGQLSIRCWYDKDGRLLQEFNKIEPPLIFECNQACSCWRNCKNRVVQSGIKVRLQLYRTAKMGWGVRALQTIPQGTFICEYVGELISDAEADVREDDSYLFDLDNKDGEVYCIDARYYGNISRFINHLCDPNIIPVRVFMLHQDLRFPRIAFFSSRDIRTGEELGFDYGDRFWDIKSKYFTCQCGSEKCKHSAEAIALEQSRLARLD
SMILES,"activity, negative = inhibition",Potency
CC(=O)Nc1ccc(NC(=O)C(NS(=O)(=O)c2ccc3c(c2)OCCO3)C(C)C)cc1 (configuration not stated),15.5% [at 12.7 µM],
O=S(=O)(c1ccccc1)c1nc(-c2ccccc2F)oc1NCc1cccnc1,-3.34% [at 102 µM],
CCCC12CN3CC(CCC)(CN(C1)C3c1c[nH]c3ccc(OC)cc13)C2=O (configuration not stated),-41.5%,
CCCc1ccc(-c2csc(NC(=O)Cc3cccs3)n2)cc1,-17.3% [at 102 µM],
Cc1ccc(OCc2n[nH]c(=S)n2-c2ccccc2)cc1,,1.58 µM (active)
CCN(CC)c1ccc(C(=O)NNC(=O)CCc2nc3ccccc3c(=O)[nH]2)cc1,34.4% [at 102 µM],
COc1ccc(NC(=O)c2sccc2SCC#N)cc1,,7.94 µM (active)
O=C(c1cc2cc(F)ccc2[nH]1)N1CCN(c2ccc(F)cc2)CC1,-8.91% [at 102 µM],
COc1cccc(-n2cc3c(c2-c2ccccc2)c(=O)n(C)c(=O)n3C)c1,,25.1 µM (active)
CCc1c(C)sc(NC(=O)c2ccc(Br)o2)c1C(=O)OC,34.2%,
Cc1cccc(-n2c(N)c(C(=O)N3CCN(C)CC3)sc2=S)c1,,8.91 µM (active)
CCOC(=O)CNC(=O)/C(=C\c1ccc(F)cc1)NC(=O)c1ccccc1,24.9% [at 12.7 µM],
O=C1CC(c2cccc(Cl)c2)CC(O)=C1C=Nc1ccccc1 (configuration not stated),19.3%,
Cc1ccc(C)c(S(=O)(=O)n2nc(C)c(S(=O)(=O)N3CCC(C)CC3)c2C)c1,4%,
CCOC(=O)c1ccc(N2C(=O)c3[nH]nc(-c4ccccc4)c3C2c2ccc(C(C)C)cc2)cc1 (configuration not stated),-0.307%,
Cc1nc2ccccc2c(=O)n1-c1ccc(F)c(NC(=O)c2cccs2)c1,-27.2% [at 102 µM],
CC(C)(C)N1C(=O)[C@H]2[C@@H](c3ccc(Br)cc3)N3C(=O)N(c4cccc(Cl)c4)C(=O)[C@@]3(C)[C@H]2C1=O,-8.49% [at 2.33 µM],
COc1ccc(N(C)S(=O)(=O)c2ccc3c(c2)CC(C)N3C(=O)C2CC2)c(OC)c1 (configuration not stated),-21.9%,
COc1cccc(-n2nc(C(=O)N3CCN(Cc4ccccc4)CC3)c3ccccc3c2=O)c1,-35.7% [at 102 µM],
CN=C1S/C(=C\c2c(OC)cc(OC)cc2OC)C(=O)N1C,-4.41% [at 102 µM],
COc1ccccc1-n1c(SCC(=O)O)nc2sc3c(c2c1=O)CCC3,0.797% [at 102 µM],
CC(Oc1ccccc1)C(=O)Nc1oc(-c2ccco2)c(-c2ccco2)c1C#N (configuration not stated),,28.2 µM (active)
CCn1c(SCC(=O)N/N=C/C=C/c2ccccc2[N+](=O)[O-])nnc1-c1ccccc1,,39.8 µM (active)
COc1cc(OC)c(NC(=O)c2cnc(N3CCCC3)nc2C)cc1Cl,-4.36% [at 12.7 µM],
COc1ccccc1CNC(=O)C(Cc1ccccc1)NS(=O)(=O)c1ccc2c(c1)oc(=O)n2C (configuration not stated),8.23%,
Cc1ccc(C)c(NC(=O)CN(C)C(=O)c2ccc3ncsc3c2)c1,-26.8% [at 102 µM],
CCn1c(CNC(=O)C23CC4CC(CC(C4)C2)C3)nnc1SCC(=O)Nc1ccc(OC)cc1,4.32%,
